An excerpt weighted towards active compounds, which were near 10% of everything screened.
CCT chaperon mod: cytosolic chaperonin activity modulation. 360,000 tested, 0.3% active. activity change, % (concentration not given with the values), hits read low. purified chaperonin ATPase assay, HTRF ADP detection, 30 min. AID 651819; in the data active means activity change below about -30%
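Enzyme 40 or 20 nM (batch-dependent) in Tris pH 7.4/KCl/MgCl2/DTT; cpd 76 uM single point; ATP 10 uM; 30 min 37 °C; Transcreener ADP HTRF detection, 30 min RT; ratio 665/615.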
G9a inh: G9a (human) methyltransferase inhibition. G9a H3K9 monomethylation, AlphaScreen, 2 h. Potency, µM (doses to about 102 µM), actives largely listed as inhibitors. 350,000 tested, 8.8% active. AID 504332; further: nearly all actives have a fitted effect of over 75% in size
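G9a (20 nM) was preincubated 15 min with compound, then reacted 2 h at room temperature with 500 nM biotin-H3K9 peptide and 20 µM SAM. Monomethyl-H3K9 detected by AlphaScreen using anti-H3K9me1 antibody.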
VDR inhibitor: blocks the human vitamin D receptor; P11473; VDR-SRC2-3 peptide fluorescence polarization, 2 h; Potency, µM, actives largely listed as inhibitors; 400,000 tested, 0.93% active
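VDR–SRC2-3 interaction, FP format. Cmpds 23 nl via pintool, brief spin, 2 h ambient incubation.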
PLK1 PBD inh: blocks phosphopeptide binding to human PLK1 polo-box domain | Plk1 PBD binding of FITC phosphopeptide, fluorescence polarization | 360,000 tested, 2.8% active | P53350 | Potency, µM, usual class: inhibitors; further: series mostly up to about 57 µM; nearly all actives have a fitted effect of over 65% in size
Target sequence (P53350 whole entry, looked up, the tested form may be a part): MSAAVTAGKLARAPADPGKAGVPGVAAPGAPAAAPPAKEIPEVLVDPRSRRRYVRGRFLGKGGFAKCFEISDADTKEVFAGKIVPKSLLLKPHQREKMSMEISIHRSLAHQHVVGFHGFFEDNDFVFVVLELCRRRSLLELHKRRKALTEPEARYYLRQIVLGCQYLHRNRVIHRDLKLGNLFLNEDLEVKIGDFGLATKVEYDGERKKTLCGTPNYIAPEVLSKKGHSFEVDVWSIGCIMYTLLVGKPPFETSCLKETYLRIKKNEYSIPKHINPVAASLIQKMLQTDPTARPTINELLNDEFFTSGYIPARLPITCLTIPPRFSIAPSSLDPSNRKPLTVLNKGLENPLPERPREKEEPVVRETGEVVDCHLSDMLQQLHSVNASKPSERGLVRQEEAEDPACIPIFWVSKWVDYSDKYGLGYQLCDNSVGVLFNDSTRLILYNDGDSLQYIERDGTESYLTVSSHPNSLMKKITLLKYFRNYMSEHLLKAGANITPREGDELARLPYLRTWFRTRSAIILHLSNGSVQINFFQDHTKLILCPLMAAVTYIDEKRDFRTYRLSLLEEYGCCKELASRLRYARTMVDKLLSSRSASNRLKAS
Mm-Cpn inhibitor: inhibitors of Methanococcus maripaludis chaperonin TRiC (MmCpn); 330,000 tested, 0.031% active; purified Mm-Cpn ATPase, ADP Transcreener TR-FRET; AID 504842; Potency, µM (doses to about 76.9 µM), actives largely listed as inhibitors; further: nearly all actives have a fitted effect of over 80% in size
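ATPase turnover read by TR-FRET ADP competition (Eu cryptate antibody/ADP-d2, 665/590 nm): 10uM ATP final, 25nM Mm-CPN final, 30 min 37degC after 10-min compound preincubation, pH 7.4 Tris/KCl/MgCl2/DTT buffer.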
Sfp inh: inhibitors of Bacillus subtilis Sfp phosphopantetheinyl transferase; 310,000 tested, 3.5% active; Biochemical Sfp PPTase activity, qHTS; Potency, µM, usual class: inhibitors; AID 1490;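 further: the enzyme is Sfp with the accession as filed and its product quenches rhodamine fluorescence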
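Buffer: 50 mM Hepes-Na pH 7.6, 10 mM MgCl2, 0.01% Nonidet P-40, 0.01% BSA. Enzyme 15 nM, pre-exposed to compound 15 min; substrates then added and fluorescence change tracked over 30 min.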
A number is an active result; - = inactive; ? = inconclusive; . = no result given; [ ] = dose if it differs, or a comment. Unless noted, the call rests on the fitted dose curve; in most records, active means well fitted curve in the direction sought with a large enough effect; inconclusive means small, poorly fitted or top-dose-only effect, or another doubt; inactive means no such curve, though single readings can be large; an effect the other way counts as inactive or inconclusive.

SMILES | CCT chaperon mod | G9a inh | VDR inhibitor | PLK1 PBD inh | Mm-Cpn inhibitor | Sfp inh
Cc1cc(-c2n[nH]c(=S)n2Cc2ccco2)n(C)n1 | - | 8.9µM | - | - | - | 50µM
CC(=O)OC[C@@H]1O[C@@H](O/N=C2/C[C@@H](O)[C@@H](O)[C@@H]3[C@@H]4C(=O)N(c5cccc(Oc6ccccc6)c5)C(=O)[C@H]4CC[C@@H]23)[C@H](OC(C)=O)[C@H](OC(C)=O)[C@@H]1OC(C)=O | . | . | . | . | . | -
Cc1ccc(-n2c3c(cc(-c4nc(-c5ccc(Cl)cc5)cs4)c2=O)C(=O)CC(C)(C)C3)cc1 | . | - | - | . | . | .
O=c1[nH]cnc2c1sc1nc(-c3ccccc3)c3c(c12)CCCC3 | - | - | - | - | - | -
CCCn1c(SCc2nc3sc(C)c(C)c3c(=O)[nH]2)nc2ccccc2c1=O | - | 50.1µM | - | - | - | -
COc1ccc(C(CNC(=O)Cn2c(=O)oc3ccccc32)N(C)C)cc1 (stereo unspecified) | - | 8.9µM | - | - | - | 20µM
O=C(CS(=O)c1ccc(C(F)(F)F)cc1[N+](=O)[O-])Oc1ccc(Cl)cc1 (stereo unspecified) | - | ? | 50µM | 13µM | - | -
O=C(O)CSc1c2c(nc3cc(C(=O)N4CCOCC4)ccc13)CCCC2 | - | -[0.501 µM] | - | - | - | 50.1µM
CCOC(=O)c1ccc(CNCc2ccccc2)cc1 | - | ? | - | - | - | -
Cc1nc(NC(=O)CSc2nc(N)cc(N)n2)sc1C | - | - | - | - | - | -
CCOc1ccc(C(=O)NCC(c2ccc3c(c2)OCO3)N2CCN(c3ccccc3F)CC2)cc1 (stereo unspecified) | . | - | - | . | . | .
CC1(C)Cc2nc3sc(C(=O)NCCCO)c(N)c3cc2CO1 | - | . | - | - | - | 79µM
Cc1ccc2oc3c(c(=O)c2c1)C(c1ccccc1F)N(CCCN(C)C)C3=O (stereo unspecified) | . | - | - | . | . | .
O=C(Nc1cccc(Cl)c1)Nc1nccs1 | - | - | - | - | - | 50µM
CC1(C)Cc2c(c(=S)nc(-c3ccccc3)n2Cc2cccnc2)CO1 | - | 35µM | - | - | - | -
NS(=O)(=O)c1cccc(NC(=O)CSc2nc3nc(-c4cccs4)cc(C(F)(F)F)c3c(=O)[nH]2)c1 | - | - | - | 34µM | - | -
O=S(=O)(O)c1cc(Cl)cc(N=Nc2ccc(O)cc2O)c1O | - | . | ? | ? | . | .
O=C(Nc1cccc(C(F)(F)F)c1)c1cccnc1N1CCN(c2ccccc2)CC1 | - | ? | - | - | - | 22µM
COc1ccc(S(=O)(=O)n2c([N+](=O)[O-])cnc2C)cc1OC | - | 56µM | - | - | - | -
O=C(NC(=S)Nc1ccc(S(=O)(=O)Nc2nccs2)cc1)c1cccnc1 | - | 45µM | - | ? | - | -
O=c1cc[nH]c2c(Cl)cccc12 | - | -[0.501 µM] | - | - | - | -
C[n+]1c(-c2ccccc2)cc2c(=Cc3ccccc3)c3ccccc3n21 | - | . | ? | 3.8µM | . | .
O=c1ccc2ccc(O)c(O)c2o1 | . | 0.844µM | - | . | . | .
CC1Cc2cc(S(=O)(=O)CCC(=O)Nc3cccc(F)c3)ccc2N1C(=O)C1CC1 (stereo unspecified) | . | - | - | . | . | .
O=C(Nc1ccccc1)/C(=C\c1ccc2c(c1)OCO2)NC(=O)c1ccco1 | - | - | - | 24µM | - | -
SMILES | CCT chaperon mod | G9a inh | VDR inhibitor | PLK1 PBD inh | Mm-Cpn inhibitor | Sfp inh
O=C(CN1CCCc2ccccc21)N/N=C/c1ccccc1 | - | 45µM | - | - | - | -
O=C1S/C(=C\C=C\c2ccco2)C(=O)N1c1ccccc1 | - | 40µM | - | - | - | ?
Cc1cc(C)c(NC(=O)COC(=O)c2cccc3c2C(=O)c2ccccc2C3=O)c(C)c1 | - | ? | - | - | - | -
Cc1ccc(C(=O)N2c3nc(-c4ccco4)nn3C3(CCCCC3)[C@@H]3CCCC[C@@H]32)cc1 | . | ? | - | . | . | .
CCOc1ccc(NC(=O)c2cnn3c2NC(C)=C(C(=O)Nc2ccc(Cl)cc2)C3c2ccc(OC)c(OC)c2)cc1 (stereo unspecified) | . | - | - | . | . | .
CC(NC(=O)c1ccc2c(c1)N(Cc1ccc(Cl)cc1)C(=O)c1ccccc1S2=O)c1ccccc1 (stereo unspecified) | . | - | - | . | . | .
CCN(CCNC(=O)c1ccc(C#N)cc1)c1cccc(C)c1 | - | 12.6µM | - | - | - | -
O=C(CC1Nc2ccccc2NC1=O)NCCc1ccccc1 (stereo unspecified) | - | 11µM | - | - | - | -
Cn1nnnc1Sc1ncnc2scc(-c3ccc(Cl)cc3)c12 | . | -[2.33 µM] | ? | . | - | .
O=C(Nc1cccc(F)c1)/C(=C/c1ccco1)NC(=O)c1ccco1 | - | 28µM | - | - | - | ?
CNC(C)C#Cc1c(-c2cc(OC)c(OC)c(OC)c2)noc1C (stereo unspecified) | - | 31.6µM | - | - | - | -
COc1cc(NC(=O)Cn2c(=O)oc3cc(S(=O)(=O)N4CCCCCC4)ccc32)cc(OC)c1 | . | - | - | . | . | .
O=C1CN(S(=O)(=O)c2cccc(C(=O)O)c2)c2ccccc2N1 | - | 50µM | - | - | - | -
O=C(Cc1csc(N2CCOCC2)n1)N/N=C/c1ccc(O)c(O)c1O | - | 3.5µM | - | 11µM | - | 10µM
O=S(=O)(NCC1CCCN(Cc2ccccc2O)C1)c1cccc2cccnc12 (stereo unspecified) | - | 70.8µM | - | - | - | -
CN(C)C(=S)Nc1ccc([N+](=O)[O-])cc1 | - | - | - | - | - | ?
CC(=O)c1cccc(NC(=O)CSc2nnc3ccc(-c4ccc(C)cc4)nn23)c1 | . | - | - | . | . | .
CCN(Cc1ccccc1)c1ccc(/C=N/NS(=O)(=O)c2ccc(C)c([N+](=O)[O-])c2)cc1 | - | 8.9µM | ? | 24µM | - | ?
CCOC(=O)CSc1nc2sc3c(c2c(=O)n1Cc1ccccc1)CCC(C(C)(C)C)C3 (stereo unspecified) | . | - | - | . | . | .
COc1ccc(N2CCN(C(=O)CN(c3ccc(OC)cc3)S(=O)(=O)c3ccccc3)CC2)cc1 | - | 40µM | - | - | - | -
CCOC(=O)N1CCc2c(sc(NCc3cccs3)c2C(=O)Nc2ccc(OC)cc2OC)C1 | . | 2.82µM | ? | . | . | .
CC(C)Cc1ccc(S(=O)(=O)N2CCC(c3ccncc3)CC2)cc1 | . | - | - | . | . | .
CCOc1ccc(NC(=O)CN(C)C(=O)Cn2cnc3c2c(=O)n(C)c(=O)n3C)cc1OCC | - | 50.1µM | - | - | - | .
CCN1CCN(c2cc(C)c3cc(NC(=S)NCc4cccs4)ccc3n2)CC1 | - | 44.7µM | - | - | - | -
